Experimental data taken from the supplement of paper PMC12350171.
Structures can show the parent of a compound that is named as a salt. Values without a mark were called inactive.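 How the source made its calls: active = AUC significantly below DMSO controls by Student t-fit with adjusted P under 0.01; inactive = not significantly reduced.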

tested on: Haemophilus parainfluenzae; assay: growth AUC normalised to DMSO control (fraction of control); higher = less growth inhibition, active = hit call of the paper; conditions: 20 µM
In short: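 Pathogens passaged twice anaerobically were inoculated at a starting OD578 of 0.01 into pre-reduced mGAM plates with drug at 20 μM and 1% DMSO, sealed with breathable membranes. Haemophilus parainfluenzae medium was supplemented with hemin and NAD. OD578 was read hourly for 24 h, with three biological replicates. Growth-curve AUC was computed by the trapezoidal rule up to the exponential-to-stationary transition and normalised to DMSO controls on the same plate.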

SMILES	growth AUC normalised to DMSO control
N=C(N)NS(=O)(=O)c1ccc(N)cc1 [Sulfaguanidine]	1.04
C[C@]12C[C@H](O)[C@H]3[C@@H](CCC4=CC(=O)CC[C@@]43C)[C@@H]1CC[C@@H]2C(=O)CO [Corticosterone]	0.962
C[C@H]1C[C@H]2[C@@H]3CCC4=CC(=O)C=C[C@]4(C)[C@@]3(F)[C@@H](O)C[C@]2(C)[C@@]1(O)C(=O)CO [Betamethasone]	0.974
CC1=C(/C=C/C(C)=C/C=C/C(C)=C\C(=O)O)C(C)(C)CCC1 [Isotretinoin]	1.02
CC(=O)Nc1c(I)c(C(=O)N[C@H]2C(O)O[C@H](CO)[C@@H](O)[C@@H]2O)c(I)c(N(C)C(C)=O)c1I (stereo partly specified) [Metrizamide]	0.984
CN(C)C(=N)NC(=N)N [Metformin hydrochloride]	1.03
CC[N+](C)(C)c1cccc(O)c1 [Edrophonium chloride]	0.936
CN(C)CC/C=C1/c2ccccc2Sc2ccc(Cl)cc21 [Chlorprothixene hydrochloride]	0.887
Nc1ccc(S(=O)(=O)Nc2ccnn2-c2ccccc2)cc1 [Sulfaphenazole]	0.925
CCC1(c2ccccc2)NC(=O)N(C)C1=O (stereo unspecified) [Mephenytoin]	1.04
OCCOCCN1CCN(C2=Nc3ccccc3Sc3ccccc32)CC1 [Quetiapine hemifumarate]	0.997
O=C(O)Cc1ccccc1Nc1c(Cl)cccc1Cl [Diclofenac sodium]	0.936
O=C(O)c1cn(-c2ccc(F)cc2)c2cc(N3CCNCC3)c(F)cc2c1=O [Sarafloxacin]	0.0521 (active)
CCCCNc1ccc(C(=O)OCCOCCOCCOCCOCCOCCOCCOCCOCCOC)cc1 [Benzonatate]	1
N=C(N)NCC1COC2(CCCCC2)O1 (stereo unspecified) [Guanadrel sulfate]	0.967
Clc1ccccc1CN1CCc2sccc2C1 [Ticlopidine hydrochloride]	0.972

SMILES	growth AUC normalised to DMSO control
C#C[C@]1(OC(C)=O)CC[C@H]2[C@@H]3CCC4=CC(=NO)CC[C@@H]4[C@H]3CC[C@@]21CC (mixture of isomers) [Norgestimate]	0.908
CCN(CC)C(=O)c1ccc(O)c(OC)c1 [Ethamivan]	1.03
CC(=O)Oc1cc(C(F)(F)F)ccc1C(=O)O [Triflusal]	0.819
CCCCOc1ccc(CC(=O)NO)cc1 [Bufexamac]	1
CCCCC(C)(O)C/C=C/[C@H]1[C@H](O)CC(=O)[C@@H]1CCCCCCC(=O)OC (mixture of isomers) [Misoprostol]	1.02
CN(C)C/C=C(/c1ccc(Br)cc1)c1cccnc1 [Zimelidine dihydrochloride monohydrate]	0.972
O=C(O)c1cccnc1Nc1cccc(C(F)(F)F)c1 [Niflumic acid]	1.02
CCn1nc(C(=O)O)c(=O)c2cc3c(cc21)OCO3 [Cinoxacin]	0.294 (active)
CC(C)(C(=O)O)c1ccc(C(O)CCCN2CCC(C(O)(c3ccccc3)c3ccccc3)CC2)cc1 (stereo unspecified) [Fexofenadine hydrochloride]	1.01
Nc1nc(=O)c2c([nH]1)NC[C@@H](CNc1ccc(C(=O)N[C@@H](CCC(=O)O)C(=O)O)cc1)N2C=O [Folinic acid calcium salt]	1
CC1CCc2c(N3CCC(O)CC3)c(F)cc3c(=O)c(C(=O)O)cn1c23 (stereo unspecified) [Nadifloxacin]	0.0309 (active)
COc1cnc(NS(=O)(=O)c2ccc(N)cc2)nc1 [Sulfameter]	0.98
CCOc1cc(CC(=O)N[C@@H](CC(C)C)c2ccccc2N2CCCCC2)ccc1C(=O)O [Repaglinide]	1.08
CCOC(=O)O[C@]1(C(=O)COC(=O)CC)CC[C@H]2[C@@H]3CCC4=CC(=O)C=C[C@]4(C)[C@H]3[C@@H](O)C[C@@]21C [Prednicarbate]	1.16
CC(=O)OCC(=O)[C@@]12OC3(CCCC3)O[C@@H]1C[C@H]1[C@@H]3CCC4=CC(=O)C=C[C@]4(C)[C@@]3(F)[C@@H](O)C[C@@]12C [Amcinonide]	1.03
